For some assays here: Results with a measured potency or affinity are listed apart.
Assays:
Design in all cases: scale not given: direction of the effect not stated beside the values
[1] = biological target: Protein translocase subunit SecA (Escherichia coli (strain K12)) (UniProt P10408); assay: Assay to Identify E. coli SecA ATPase Inhibitors; assay type: functional; settings: 30 µM
[2] = biological target: T1, Ubiquitin-activating enzyme e1, putative (Leishmania donovani (strain BPK282A1)) (UniProt E9BSI1); assay: Leishmania donovani Ubiquitin Activating Enzyme (LdE1); assay type: functional; settings: 30 µM
T1 sequence (whole entry): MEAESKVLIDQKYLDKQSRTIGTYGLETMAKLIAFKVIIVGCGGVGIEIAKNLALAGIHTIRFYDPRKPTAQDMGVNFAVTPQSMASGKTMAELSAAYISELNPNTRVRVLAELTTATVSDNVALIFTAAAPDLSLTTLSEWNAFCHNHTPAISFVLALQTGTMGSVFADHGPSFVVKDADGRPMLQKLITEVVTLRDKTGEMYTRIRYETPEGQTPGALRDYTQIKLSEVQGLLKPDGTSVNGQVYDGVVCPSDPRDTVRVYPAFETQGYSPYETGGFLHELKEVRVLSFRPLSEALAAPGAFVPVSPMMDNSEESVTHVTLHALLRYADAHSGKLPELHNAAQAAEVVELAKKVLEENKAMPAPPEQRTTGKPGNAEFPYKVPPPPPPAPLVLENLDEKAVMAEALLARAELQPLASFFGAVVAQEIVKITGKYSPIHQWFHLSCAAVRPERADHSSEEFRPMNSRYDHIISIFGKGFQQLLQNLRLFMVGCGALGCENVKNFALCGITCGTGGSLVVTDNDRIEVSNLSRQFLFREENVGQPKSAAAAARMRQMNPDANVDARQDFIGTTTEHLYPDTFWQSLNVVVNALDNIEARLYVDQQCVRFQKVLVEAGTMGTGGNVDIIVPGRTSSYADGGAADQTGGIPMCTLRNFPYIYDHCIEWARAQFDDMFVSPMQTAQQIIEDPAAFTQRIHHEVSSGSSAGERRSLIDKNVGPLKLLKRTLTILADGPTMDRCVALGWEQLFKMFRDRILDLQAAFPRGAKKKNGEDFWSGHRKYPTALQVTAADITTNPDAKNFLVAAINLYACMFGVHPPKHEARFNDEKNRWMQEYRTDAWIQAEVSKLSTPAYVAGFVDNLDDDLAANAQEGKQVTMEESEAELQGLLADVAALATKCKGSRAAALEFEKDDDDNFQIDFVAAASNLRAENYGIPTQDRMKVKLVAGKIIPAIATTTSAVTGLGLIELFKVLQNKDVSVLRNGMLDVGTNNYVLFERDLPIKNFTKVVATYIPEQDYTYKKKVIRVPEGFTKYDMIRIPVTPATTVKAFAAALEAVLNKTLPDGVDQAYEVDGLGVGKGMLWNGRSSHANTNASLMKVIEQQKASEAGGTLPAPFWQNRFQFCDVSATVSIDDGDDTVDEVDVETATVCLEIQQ

[3] = biological target: Sialic acid-binding Ig-like lectin 9 (Homo sapiens) (UniProt Q9Y336); assay: Hs-Siglec9 ALPHAscreen SOP 20170721; settings: 10 µM
Sialic acid-binding Ig-like lectin 9 (Homo sapiens), sequence (Q9Y336 whole entry): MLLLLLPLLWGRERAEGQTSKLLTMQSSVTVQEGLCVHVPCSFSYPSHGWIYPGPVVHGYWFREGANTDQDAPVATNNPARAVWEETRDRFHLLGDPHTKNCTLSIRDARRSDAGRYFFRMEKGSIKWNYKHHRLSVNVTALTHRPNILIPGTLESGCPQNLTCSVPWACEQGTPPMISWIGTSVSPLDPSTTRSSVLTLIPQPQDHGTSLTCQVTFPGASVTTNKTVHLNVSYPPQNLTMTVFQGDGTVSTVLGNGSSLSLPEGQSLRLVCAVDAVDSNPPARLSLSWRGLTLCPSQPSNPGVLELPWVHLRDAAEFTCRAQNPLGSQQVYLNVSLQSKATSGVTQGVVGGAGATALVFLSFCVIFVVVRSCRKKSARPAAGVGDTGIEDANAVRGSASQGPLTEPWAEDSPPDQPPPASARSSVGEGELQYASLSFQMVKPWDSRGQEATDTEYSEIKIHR

Trypanosoma cruzi = assay: Trypanosoma cruzi phosphomannomutase and mannose-1-phosphate guanylyltransferase assay; assay type: functional; settings: 10 µM
[4] = biological target: T2, Arginase-2, mitochondrial (Homo sapiens) (UniProt P78540); assay: in vitro enzyme assay to detect the production of urea directly proportional to the activity of Arginase II; assay type: functional; settings: 33.3 µM; further: in the data most compounds retested in dose-response had high values
T2 sequence (whole entry): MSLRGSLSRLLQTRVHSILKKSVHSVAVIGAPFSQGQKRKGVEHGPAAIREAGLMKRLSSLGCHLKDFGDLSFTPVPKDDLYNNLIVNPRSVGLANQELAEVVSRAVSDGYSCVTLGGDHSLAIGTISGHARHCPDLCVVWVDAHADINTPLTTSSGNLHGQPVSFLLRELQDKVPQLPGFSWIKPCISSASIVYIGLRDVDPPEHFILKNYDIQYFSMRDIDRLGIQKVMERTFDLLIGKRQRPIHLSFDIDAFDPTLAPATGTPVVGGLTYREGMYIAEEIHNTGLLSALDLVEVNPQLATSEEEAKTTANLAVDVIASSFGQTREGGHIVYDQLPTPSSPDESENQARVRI

[5] = biological target: T3, Proteasome subunit beta (Trypanosoma cruzi) (UniProt O96673); assay: Trypanosoma cruzi proteasome chymotrypsin-like activity (TcProtChymo) assay.; further: in the data most compounds retested in dose-response had high values; assay type: functional; settings: 9.37 µM
T3 sequence (whole entry): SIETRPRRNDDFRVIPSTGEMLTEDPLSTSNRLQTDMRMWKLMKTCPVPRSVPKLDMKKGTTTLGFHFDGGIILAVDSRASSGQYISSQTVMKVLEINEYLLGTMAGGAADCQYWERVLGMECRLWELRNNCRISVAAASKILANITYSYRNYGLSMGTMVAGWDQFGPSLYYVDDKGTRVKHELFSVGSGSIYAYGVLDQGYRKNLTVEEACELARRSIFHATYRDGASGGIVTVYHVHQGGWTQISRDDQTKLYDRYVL

Homo sapiens = organism: Homo sapiens; assay: To identify inhibition of the IFN signalling (Jak-Stat) pathway via expression of an eGFP reporter gene under the control of an IFN-stimulated response element (ISRE) containing MxA promoter.; assay type: functional; settings: 30 µM
[6] = biological target: T4, Tyrosyl-tRNA synthetase, putative (Trypanosoma cruzi (strain CL Brener)) (UniProt Q4DSP6); assay: Trypanosoma cruzi tyrosyl tRNA synthetase (TcYRS) _High Tyrosine SOP; assay type: functional; settings: 30 µM; further: in the data most compounds retested in dose-response had high values
T4 sequence (whole entry): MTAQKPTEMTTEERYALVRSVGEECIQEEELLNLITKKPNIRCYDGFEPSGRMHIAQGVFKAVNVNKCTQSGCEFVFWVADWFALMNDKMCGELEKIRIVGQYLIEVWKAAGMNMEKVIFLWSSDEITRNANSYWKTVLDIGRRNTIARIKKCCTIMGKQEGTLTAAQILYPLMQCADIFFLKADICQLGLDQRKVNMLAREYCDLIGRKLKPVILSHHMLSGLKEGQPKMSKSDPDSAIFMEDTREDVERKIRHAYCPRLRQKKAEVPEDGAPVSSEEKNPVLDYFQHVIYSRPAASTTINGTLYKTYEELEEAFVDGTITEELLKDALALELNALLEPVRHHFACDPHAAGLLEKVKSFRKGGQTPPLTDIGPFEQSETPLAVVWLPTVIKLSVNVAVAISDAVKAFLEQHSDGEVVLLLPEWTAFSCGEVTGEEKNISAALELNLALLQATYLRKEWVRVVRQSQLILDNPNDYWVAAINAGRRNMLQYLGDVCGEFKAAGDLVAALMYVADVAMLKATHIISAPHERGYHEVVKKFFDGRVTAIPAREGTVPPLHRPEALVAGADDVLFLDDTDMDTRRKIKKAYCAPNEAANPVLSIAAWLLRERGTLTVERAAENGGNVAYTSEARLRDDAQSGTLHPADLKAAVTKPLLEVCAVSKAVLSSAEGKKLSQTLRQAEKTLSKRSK

[7] = biological target: T4, Tyrosyl-tRNA synthetase, putative (Trypanosoma cruzi (strain CL Brener)); assay: Trypanosoma cruzi tyrosyl tRNA synthetase (TcYRS) SOP; assay type: functional; settings: 30 µM
[8] = biological target: Chromo domain-containing protein 1 (Saccharomyces cerevisiae (strain ATCC 204508 / S288c) (Baker's yeast)) (UniProt P32657); assay: ScCHD-1 Enzyme Inhibition Assay; assay type: functional; settings: 30 µM; further: in the data most compounds retested in dose-response had high values
Chromo domain-containing protein 1 (Saccharomyces cerevisiae (strain ATCC 204508 / S288c) (Baker's yeast)), sequence (P32657 whole entry, the tested form may be a part): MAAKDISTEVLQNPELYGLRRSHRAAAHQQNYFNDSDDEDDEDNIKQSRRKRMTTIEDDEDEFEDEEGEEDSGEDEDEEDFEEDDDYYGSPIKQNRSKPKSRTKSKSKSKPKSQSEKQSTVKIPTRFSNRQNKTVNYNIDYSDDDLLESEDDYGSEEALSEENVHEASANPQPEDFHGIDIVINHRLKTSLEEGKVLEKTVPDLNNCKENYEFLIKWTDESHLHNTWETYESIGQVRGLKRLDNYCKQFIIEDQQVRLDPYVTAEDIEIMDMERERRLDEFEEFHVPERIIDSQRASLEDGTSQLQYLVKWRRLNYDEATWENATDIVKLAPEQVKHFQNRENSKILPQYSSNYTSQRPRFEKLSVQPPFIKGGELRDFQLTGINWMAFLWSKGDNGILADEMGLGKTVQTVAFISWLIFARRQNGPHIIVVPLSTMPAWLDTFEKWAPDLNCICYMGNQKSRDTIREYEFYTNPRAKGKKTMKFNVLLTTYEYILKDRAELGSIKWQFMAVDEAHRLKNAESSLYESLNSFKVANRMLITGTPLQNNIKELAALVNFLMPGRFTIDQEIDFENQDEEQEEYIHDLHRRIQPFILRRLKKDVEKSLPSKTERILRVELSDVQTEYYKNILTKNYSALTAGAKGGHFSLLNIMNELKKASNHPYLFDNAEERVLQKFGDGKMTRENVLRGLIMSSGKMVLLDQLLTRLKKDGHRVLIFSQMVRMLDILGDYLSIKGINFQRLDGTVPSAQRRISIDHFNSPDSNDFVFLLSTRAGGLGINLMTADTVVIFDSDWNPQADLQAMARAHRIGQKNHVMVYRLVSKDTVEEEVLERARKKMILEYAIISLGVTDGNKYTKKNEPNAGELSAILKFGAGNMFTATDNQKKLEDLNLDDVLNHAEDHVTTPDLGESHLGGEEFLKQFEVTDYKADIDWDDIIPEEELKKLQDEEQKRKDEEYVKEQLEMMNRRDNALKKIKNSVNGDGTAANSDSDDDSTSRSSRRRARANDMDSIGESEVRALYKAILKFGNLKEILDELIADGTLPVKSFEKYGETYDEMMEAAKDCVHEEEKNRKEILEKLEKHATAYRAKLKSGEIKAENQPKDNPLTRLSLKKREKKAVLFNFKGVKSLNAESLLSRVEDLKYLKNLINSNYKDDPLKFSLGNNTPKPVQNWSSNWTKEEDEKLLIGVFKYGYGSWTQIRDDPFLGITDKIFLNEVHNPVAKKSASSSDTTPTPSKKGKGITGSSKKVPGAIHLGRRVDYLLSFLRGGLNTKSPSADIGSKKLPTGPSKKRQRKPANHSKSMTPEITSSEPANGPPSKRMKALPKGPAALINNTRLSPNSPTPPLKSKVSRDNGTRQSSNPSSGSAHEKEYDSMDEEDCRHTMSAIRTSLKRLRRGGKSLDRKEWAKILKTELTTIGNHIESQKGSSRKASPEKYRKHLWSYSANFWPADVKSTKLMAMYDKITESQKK

Protein translocase subunit SecA (Escherichia coli (strain K12)), sequence (P10408 whole entry): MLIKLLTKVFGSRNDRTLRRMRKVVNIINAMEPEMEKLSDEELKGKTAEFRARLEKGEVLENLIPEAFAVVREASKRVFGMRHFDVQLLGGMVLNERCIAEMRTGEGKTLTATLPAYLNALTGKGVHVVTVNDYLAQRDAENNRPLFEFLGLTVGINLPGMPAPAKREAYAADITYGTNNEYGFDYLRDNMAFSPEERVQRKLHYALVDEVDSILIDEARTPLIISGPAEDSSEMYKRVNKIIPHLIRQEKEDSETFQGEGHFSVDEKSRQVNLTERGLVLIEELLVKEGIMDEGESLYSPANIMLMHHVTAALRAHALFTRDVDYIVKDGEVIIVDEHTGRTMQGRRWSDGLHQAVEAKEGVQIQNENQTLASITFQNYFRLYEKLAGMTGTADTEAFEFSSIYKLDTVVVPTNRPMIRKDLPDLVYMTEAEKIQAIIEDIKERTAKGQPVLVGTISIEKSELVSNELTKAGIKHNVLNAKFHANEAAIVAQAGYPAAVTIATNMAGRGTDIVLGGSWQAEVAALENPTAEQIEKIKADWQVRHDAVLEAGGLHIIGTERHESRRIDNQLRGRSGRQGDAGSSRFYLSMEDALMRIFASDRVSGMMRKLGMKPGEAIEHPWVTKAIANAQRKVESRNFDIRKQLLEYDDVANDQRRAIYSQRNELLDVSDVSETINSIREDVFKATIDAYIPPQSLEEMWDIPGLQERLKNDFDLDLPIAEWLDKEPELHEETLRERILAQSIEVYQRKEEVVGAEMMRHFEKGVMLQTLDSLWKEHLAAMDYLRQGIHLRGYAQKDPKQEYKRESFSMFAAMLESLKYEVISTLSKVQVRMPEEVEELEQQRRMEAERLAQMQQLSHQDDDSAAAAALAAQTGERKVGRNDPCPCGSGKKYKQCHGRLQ

| SMILES | Percent Effect [1] | Percent Effect [2] | Percent Effect [3] | Percent Effect (Trypanosoma cruzi) | Percent Effect [4] | Percent Effect [5] | Percent Effect (Homo sapiens) | Percent Effect [6] | Percent Effect [7] | Percent Effect [8] |
| --- | --- | --- | --- | --- | --- | --- | --- | --- | --- | --- |
| O=C(C1=CCCCC1)N1CCC2(CC1)COC(COc1ccccn1)C2 (stereo not given) | -4.78% | 9.09% | 2.76% | -0.292% | -0.405% | 18.1% | -0.0236% | 3.68% | 17.9% | -3.36% |
| CC(C)NC(=O)Nc1ccc(CNCc2cccc(OC(F)F)c2)cc1 | -3.77% | 10.4% | -3.29% | -2.98% | -10% | 24% | 25.1% | 4.9% | 7.06% | -10.9% |
| Cc1ccc(N2CCC3(CCN(C(N)=O)CC3)CC2)nn1 | -4.59% | 1.3% | -5.12% | -8.47% | 3.64% | 13.5% | 5.72% | 1.58% | 0% | -0.155% |
| Cn1cc(C(=O)N2CCCC(Cc3nccs3)C2)cn1 (stereo not given) | -2.98% | 12% | -0.254% | -2.96% | 3.54% | 7.55% | 6.88% | 2.12% | 15% | -16.3% |
| Cn1ncc(C(=O)N2CCCC(n3cccn3)C2)c1C1CC1 (stereo not given) | -4.48% | 10.7% | 0.531% | -3.61% | 3.1% | 11.6% | 8.56% | 2.63% | 5.13% | -7.06% |
| CN(C)C(=O)[C@@H]1C[C@@H]2CCN(Cc3ccc4c(c3)OCO4)C[C@@H]2O1 | -2.52% | -1.3% | -0.448% | -1.07% | -2.83% | 6.62% | -0.537% | -2.63% | -2.56% | -0.196% |
| CCN(C(=O)c1ccc(-n2ncc(C#N)c2N)cc1)C1CCCC1 | -1.54% | 15.6% | 1.83% | -0.187% | -5.12% | 6.67% | 3.59% | -14.7% | 16.5% | -7.19% |
| CC(C)c1nccn1-c1cccc(C2CCCN(C3CCCC3)C2)n1 (stereo not given) | -2.48% | 6.67% | 3.65% | 0.197% | 0.885% | 15.6% | 2.2% | 6.35% | 17.5% | -23.6% |
| CC(NC(=O)c1cc(Br)c2c(c1)OCCO2)C(N)=O (stereo not given) | -7.52% | 18.7% | 6.37% | 5.82% | -3.55% | 17.9% | 0.842% | 2.63% | 10.3% | 77.7% |
| Cc1cnn(CC2CCN(CC(O)COc3ccc(F)cc3)CC2)c1 (stereo not given) | -5.77% | 2.6% | -3.53% | -1.87% | -5.94% | 4.21% | 9.11% | 0.98% | 0% | -2.59% |
| O=C1CC(c2ccncc2)C2(CCN(CCO)CC2)N1 (stereo not given) | -2.64% | 3.9% | -0.555% | 5.55% | -3.64% | 8.91% | -9.49% | -0.526% | 2.56% | 17.5% |
| Cc1cc(C(=O)NCCn2nc3ccccn3c2=O)[nH]n1 | 0.567% | 12.8% | -9.12% | -3.1% | 0% | 16.8% | 8.57% | 1.44% | 18.1% | -7.79% |
| O=C1C(NCc2nnc3n2CCCC3)CCCN1c1cccc(F)c1 (stereo not given) | 0.699% | 10.3% | -12.3% | -1.6% | 6.56% | 16.8% | 19.1% | 10.1% | 13.2% | -2.66% |
| CCc1nc(CN2CCCN(C(=O)c3c(C)noc3C)CC2)cs1 | -2.47% | 10.3% | -1.6% | 0.0939% | 2.87% | 8.11% | 13.8% | 3.35% | 8.43% | -3.62% |
| Cc1ccsc1CN(C)Cc1nc2c(cnn2C)c(=O)[nH]1 | 0.7% | 15.4% | -7.51% | 0.845% | 2.05% | 10.7% | 27.3% | 7.18% | 18.1% | -3.14% |
| CC(NCc1c(C(C)C)nn(C)c1N1CCOCC1)C(N)=O (stereo not given) | -5.06% | 7.69% | -15.9% | -3.66% | -1.23% | 14.8% | 16.4% | 0.478% | 8.43% | -6.18% |
| CN(C)C(=O)[C@@H]1CCO[C@@H]2CCN(Cc3ccc4c(c3)OCO4)C[C@@H]21 | -3.73% | 11.7% | -6.65% | 7.5% | -4.86% | 10.9% | 0.999% | 3.68% | 2.56% | 2.41% |
| O=C1NCc2ccc(NC(=O)C3CCCN3c3nccs3)cc21 (stereo not given) | 0.371% | -7.69% | 12.8% | 0.0939% | -1.23% | 1.96% | -7.22% | -0.478% | -6.02% | 105% |
| Cc1c[nH]nc1C1CCCCN1C(=O)Cn1cc(Cl)cn1 (stereo not given) | -0.928% | 14.7% | -3.24% | -2.96% | 3.1% | 15.1% | 7.7% | 3.17% | 10% | -20.3% |
| Cc1cnc(C(=O)N2CCCCC2c2[nH]ncc2S(C)(=O)=O)cn1 (stereo not given) | -1.18% | 4% | 4.14% | -0.986% | -1.77% | 4.93% | -6.39% | 6.35% | 12.5% | -18.4% |
| CCn1nc2c(cc1=O)CN(Cc1nc(CCOC)no1)CC2 | -2.71% | 5.13% | -1.28% | 4.6% | 9.43% | 0.427% | 4.98% | 0.478% | 8.43% | -3.33% |
| O=C(NCCOc1ccc2c(c1)OCO2)N1CCC1 | -4.13% | 20.8% | 6.65% | -3.36% | 5.94% | 19.1% | -11.1% | 4.9% | 16.5% | -4.94% |
| Cn1cc(CNCC2Cn3nnc(-c4ccccc4)c3CO2)cn1 (stereo not given) | -4.8% | 6.49% | 9.99% | 4.97% | 13% | 4.68% | -2.48% | 2.63% | 10.3% | 19% |

— ChEMBL document CHEMBL3988442, “University of Dundee, Small-Polar-MMV Screening Library” (2021)
